Measurements taken from the supplement of paper PMC12819154, “High-throughput peptide-centric local stability assay extends protein–ligand identification to membrane proteins, tissues and bacteria” (Nature Structural & Molecular Biology, 2025).

compound: Nc1ncnc2c1ncn2[C@@H]1O[C@H](COP(=O)(O)OP(=O)(O)OP(=O)(O)O)[C@@H](O)[C@H]1O [adenosine 5'-triphosphate]; test: log2 fold change of tryptic peptide abundance, ligand vs vehicle (limited proteolysis) (log2 ratio); higher = more trypsin-susceptible (destabilized); details: ligand concentration: 5 mM; sample: E. coli desalted lysate; replicate design: treated before aliquoting
Protocol: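 HT-PELSA: desalted E. coli K-12 BW25113 lysate (with 12 mM MgCl2) incubated with 5 mM ATP (pH 7) or water for 30 min at 25 C, then a 4 min trypsin pulse at 22 C. Peptides were quantified by DIA-MS (4 replicates). Value is the peptide log2 fold change (treated/control); negative = stabilized. Scale: negative = ligand-stabilized region.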
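Also: lysate desalted by size exclusion to strip endogenous ATP, peptide intensities built from DIA-NN precursor signals, and peptides missing any value discarded before comparison.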

Chain of UniProt P75863 (P75863 whole entry): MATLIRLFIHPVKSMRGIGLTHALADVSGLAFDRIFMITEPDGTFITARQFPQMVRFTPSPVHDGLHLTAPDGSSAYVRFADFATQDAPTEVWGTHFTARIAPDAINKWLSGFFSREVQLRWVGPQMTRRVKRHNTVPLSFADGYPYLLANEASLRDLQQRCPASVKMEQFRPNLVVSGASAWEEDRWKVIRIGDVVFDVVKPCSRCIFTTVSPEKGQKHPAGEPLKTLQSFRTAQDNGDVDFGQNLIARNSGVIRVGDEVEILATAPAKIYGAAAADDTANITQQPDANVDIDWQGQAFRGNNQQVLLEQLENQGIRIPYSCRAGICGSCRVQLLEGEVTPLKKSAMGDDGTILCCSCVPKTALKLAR
Chain of UniProt P32684 (P32684 whole entry): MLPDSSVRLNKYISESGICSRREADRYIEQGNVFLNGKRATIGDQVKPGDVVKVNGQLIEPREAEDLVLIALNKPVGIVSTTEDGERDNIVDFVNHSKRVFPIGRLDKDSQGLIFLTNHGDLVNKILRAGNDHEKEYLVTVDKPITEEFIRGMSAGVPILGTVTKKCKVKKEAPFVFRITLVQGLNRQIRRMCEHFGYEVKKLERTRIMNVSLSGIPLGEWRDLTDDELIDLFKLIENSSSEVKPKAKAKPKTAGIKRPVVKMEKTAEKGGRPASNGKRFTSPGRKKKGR
Chain of UniProt P33667 (P33667 whole entry): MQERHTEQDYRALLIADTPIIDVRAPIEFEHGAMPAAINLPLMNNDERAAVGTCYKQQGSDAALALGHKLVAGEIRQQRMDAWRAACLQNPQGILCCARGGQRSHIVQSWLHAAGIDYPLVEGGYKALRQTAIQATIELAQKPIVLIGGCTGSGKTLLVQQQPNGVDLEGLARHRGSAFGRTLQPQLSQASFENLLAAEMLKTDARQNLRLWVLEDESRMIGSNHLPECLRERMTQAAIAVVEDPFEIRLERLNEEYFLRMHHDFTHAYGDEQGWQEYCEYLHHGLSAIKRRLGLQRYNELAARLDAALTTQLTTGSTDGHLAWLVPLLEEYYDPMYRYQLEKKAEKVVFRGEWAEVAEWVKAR
Chain of UniProt P0C0L2 (P0C0L2 whole entry): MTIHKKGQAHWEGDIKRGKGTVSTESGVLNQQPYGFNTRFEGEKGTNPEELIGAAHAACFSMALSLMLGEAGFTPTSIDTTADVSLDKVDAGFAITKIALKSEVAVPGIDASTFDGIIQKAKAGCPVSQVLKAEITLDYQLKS
Chain of UniProt P36999 (P36999 whole entry): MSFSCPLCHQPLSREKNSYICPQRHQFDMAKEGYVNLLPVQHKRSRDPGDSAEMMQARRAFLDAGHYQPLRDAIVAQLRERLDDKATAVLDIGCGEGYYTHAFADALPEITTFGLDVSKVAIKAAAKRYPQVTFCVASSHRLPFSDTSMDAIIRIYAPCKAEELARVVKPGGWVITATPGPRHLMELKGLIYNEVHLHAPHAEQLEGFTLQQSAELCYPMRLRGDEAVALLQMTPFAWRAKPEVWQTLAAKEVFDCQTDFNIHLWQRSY
Chain of UniProt P42599 (P42599 whole entry): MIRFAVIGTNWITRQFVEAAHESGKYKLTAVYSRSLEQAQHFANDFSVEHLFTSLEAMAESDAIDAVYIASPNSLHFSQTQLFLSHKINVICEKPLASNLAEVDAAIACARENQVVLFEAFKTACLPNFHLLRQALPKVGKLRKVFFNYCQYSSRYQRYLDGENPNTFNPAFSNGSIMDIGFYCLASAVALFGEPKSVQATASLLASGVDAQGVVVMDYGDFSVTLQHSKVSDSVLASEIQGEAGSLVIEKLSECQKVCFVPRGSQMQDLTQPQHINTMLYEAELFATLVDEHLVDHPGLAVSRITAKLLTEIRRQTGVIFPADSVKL
Chain of UniProt P08192 (P08192 whole entry): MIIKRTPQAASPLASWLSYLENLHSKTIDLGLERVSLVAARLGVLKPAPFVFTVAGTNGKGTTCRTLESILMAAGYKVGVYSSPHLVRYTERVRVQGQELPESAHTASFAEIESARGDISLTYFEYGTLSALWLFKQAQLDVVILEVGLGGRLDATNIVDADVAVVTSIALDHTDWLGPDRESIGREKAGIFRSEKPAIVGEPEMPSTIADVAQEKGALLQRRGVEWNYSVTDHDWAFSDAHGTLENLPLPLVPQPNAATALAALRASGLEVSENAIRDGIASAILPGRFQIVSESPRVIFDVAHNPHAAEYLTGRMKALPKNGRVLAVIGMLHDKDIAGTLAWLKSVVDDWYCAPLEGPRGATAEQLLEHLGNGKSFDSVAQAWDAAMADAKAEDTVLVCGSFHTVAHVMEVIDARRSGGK
Chain of UniProt P32053 (P32053 whole entry): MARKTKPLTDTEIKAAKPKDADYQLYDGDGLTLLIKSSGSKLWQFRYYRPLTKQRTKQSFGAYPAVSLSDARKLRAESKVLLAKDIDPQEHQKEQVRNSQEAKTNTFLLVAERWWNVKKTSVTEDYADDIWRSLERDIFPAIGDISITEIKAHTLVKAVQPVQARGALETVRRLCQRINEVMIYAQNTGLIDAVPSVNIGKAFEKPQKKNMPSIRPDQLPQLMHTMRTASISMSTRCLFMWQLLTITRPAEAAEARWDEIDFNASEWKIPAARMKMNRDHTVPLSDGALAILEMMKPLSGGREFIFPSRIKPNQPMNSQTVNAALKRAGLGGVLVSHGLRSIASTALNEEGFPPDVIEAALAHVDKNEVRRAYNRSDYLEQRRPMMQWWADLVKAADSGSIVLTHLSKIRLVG
Chain of UniProt P22939 (P22939 whole entry): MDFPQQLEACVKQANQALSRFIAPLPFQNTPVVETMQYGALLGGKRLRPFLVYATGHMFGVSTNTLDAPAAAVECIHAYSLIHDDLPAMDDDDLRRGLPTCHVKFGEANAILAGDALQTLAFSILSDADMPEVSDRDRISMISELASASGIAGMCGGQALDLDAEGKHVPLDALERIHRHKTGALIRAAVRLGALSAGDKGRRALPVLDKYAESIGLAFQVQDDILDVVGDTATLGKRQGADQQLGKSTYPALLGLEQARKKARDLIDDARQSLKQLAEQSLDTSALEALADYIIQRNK
Chain of UniProt P76193 (P76193 whole entry): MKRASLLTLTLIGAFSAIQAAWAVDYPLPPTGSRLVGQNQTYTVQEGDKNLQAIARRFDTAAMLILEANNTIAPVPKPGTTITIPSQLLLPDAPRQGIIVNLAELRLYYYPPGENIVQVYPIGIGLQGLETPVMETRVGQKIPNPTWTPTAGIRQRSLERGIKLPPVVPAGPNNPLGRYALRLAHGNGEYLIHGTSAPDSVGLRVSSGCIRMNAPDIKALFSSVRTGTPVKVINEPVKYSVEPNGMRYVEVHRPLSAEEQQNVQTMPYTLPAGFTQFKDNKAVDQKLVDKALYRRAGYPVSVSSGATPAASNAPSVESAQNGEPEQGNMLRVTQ
Chain of UniProt P77265 (P77265 whole entry): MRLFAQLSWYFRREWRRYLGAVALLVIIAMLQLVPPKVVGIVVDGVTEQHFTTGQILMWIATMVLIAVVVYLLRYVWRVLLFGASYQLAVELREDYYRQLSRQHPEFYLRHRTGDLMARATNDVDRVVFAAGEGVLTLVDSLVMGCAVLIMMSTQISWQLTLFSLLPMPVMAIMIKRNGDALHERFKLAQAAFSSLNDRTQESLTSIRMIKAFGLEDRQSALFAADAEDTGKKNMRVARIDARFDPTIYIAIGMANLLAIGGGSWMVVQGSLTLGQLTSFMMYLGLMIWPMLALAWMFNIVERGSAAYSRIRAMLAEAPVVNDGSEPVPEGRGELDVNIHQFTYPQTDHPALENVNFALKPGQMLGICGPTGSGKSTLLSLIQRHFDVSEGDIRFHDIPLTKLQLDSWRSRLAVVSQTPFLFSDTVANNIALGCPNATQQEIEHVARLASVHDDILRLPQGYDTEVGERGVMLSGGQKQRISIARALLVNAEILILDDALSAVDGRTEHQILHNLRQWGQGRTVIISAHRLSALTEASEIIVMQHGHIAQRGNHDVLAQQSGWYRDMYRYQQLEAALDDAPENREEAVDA
Chain of UniProt P39830 (P39830 whole entry): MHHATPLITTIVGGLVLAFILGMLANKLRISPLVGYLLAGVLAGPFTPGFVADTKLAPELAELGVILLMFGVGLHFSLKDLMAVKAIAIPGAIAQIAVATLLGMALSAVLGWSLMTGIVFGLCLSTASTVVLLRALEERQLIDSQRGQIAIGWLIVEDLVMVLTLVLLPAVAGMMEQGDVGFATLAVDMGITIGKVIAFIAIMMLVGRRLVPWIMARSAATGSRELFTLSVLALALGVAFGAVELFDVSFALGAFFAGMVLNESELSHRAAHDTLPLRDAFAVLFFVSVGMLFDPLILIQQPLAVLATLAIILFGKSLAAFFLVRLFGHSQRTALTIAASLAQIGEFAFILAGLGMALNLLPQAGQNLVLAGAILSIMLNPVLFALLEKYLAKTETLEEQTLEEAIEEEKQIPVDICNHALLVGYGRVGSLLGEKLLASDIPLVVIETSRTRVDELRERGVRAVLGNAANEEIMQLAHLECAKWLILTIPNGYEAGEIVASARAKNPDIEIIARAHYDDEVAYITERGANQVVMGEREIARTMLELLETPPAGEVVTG
Chain of UniProt P16095 (P16095 whole entry): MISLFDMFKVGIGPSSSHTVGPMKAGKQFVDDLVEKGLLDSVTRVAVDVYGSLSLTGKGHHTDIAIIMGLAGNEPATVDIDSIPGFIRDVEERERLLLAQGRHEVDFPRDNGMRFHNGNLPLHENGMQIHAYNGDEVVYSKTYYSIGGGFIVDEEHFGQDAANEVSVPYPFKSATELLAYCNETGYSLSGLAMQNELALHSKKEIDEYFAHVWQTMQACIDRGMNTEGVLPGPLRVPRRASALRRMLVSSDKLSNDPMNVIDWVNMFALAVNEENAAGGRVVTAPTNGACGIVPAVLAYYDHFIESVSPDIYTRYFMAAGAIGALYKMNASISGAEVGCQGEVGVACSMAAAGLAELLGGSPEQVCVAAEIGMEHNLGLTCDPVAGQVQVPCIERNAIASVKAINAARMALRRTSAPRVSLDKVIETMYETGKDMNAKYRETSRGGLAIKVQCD

Target	log2 fold change
UniProt P33667 (peptide sequence: MIGSNHLPECLR, peptide start residue: 220)	0.32
UniProt P27129 (peptide sequence: DVEPMQEK, peptide start residue: 157)	-0.645
UniProt P28903 (peptide sequence: DGCKVPFK, peptide start residue: 9)	-0.869
UniProt P24188 (peptide sequence: NHYEYEVGHFENALEIPADTFR, peptide start residue: 157)	0.32
UniProt P04425 (peptide sequence: GTLIVNKPQSLR, peptide start residue: 109)	-1.9
UniProt P15977 (peptide sequence: RKLSATLESMFADDGVNK, peptide start residue: 661)	-0.78
UniProt P22939 (peptide sequence: GLPTCHVK, peptide start residue: 97)	0.252
UniProt P39830 (peptide sequence: GANQVVMGER, peptide start residue: 528)	1.21
UniProt P03835 (peptide sequence: DLASMGQLVK, peptide start residue: 402)	-1.3
UniProt P27828 (peptide sequence: DTTERPEAVTAGTVR, peptide start residue: 309)	-0.6
UniProt P39199 (peptide sequence: AWFCGHEFYVDER, peptide start residue: 97)	1.88
UniProt P76193 (peptide sequence: TGTPVKVINEPVKYSVEPNGMR, peptide start residue: 226)	-0.912
UniProt P16691 (peptide sequence: VGFNANLRDPNMR, peptide start residue: 36)	-0.259
UniProt P77265 (peptide sequence: QHPEFYLR, peptide start residue: 103)	-0.556
UniProt P37760 (peptide sequence: ALQEYCAK, peptide start residue: 138)	-1.03
UniProt P32684 (peptide sequence: ITLVQGLNR, peptide start residue: 179)	0.498
UniProt P34209 (peptide sequence: MTGDNPDAPR, peptide start residue: 166)	-0.261
UniProt P21865 (peptide sequence: AIEHFFR, peptide start residue: 205)	0.436
UniProt P77615 (peptide sequence: AIEELQYQPNKLAR, peptide start residue: 40)	0.358
UniProt P16095 (peptide sequence: VGIGPSSSHTVGPMK, peptide start residue: 10)	0.369

Target	log2 fold change
UniProt P27249 (peptide sequence: VEDLFIIATADRR, peptide start residue: 854)	0.328
UniProt P08400 (peptide sequence: FSFVIPER, peptide start residue: 417)	2.08
UniProt P36999 (peptide sequence: RYPQVTFCVASSHR, peptide start residue: 128)	-0.656
UniProt P28904 (peptide sequence: LDVVNLISKDPR, peptide start residue: 199)	-0.478
UniProt P22106 (peptide sequence: QALEDSVK, peptide start residue: 214)	-0.816
UniProt P42599 (peptide sequence: LSECQKVCFVPR, peptide start residue: 252)	-0.582
UniProt P75863 (peptide sequence: WVGPQMTR, peptide start residue: 122)	-0.577
UniProt P08192 (peptide sequence: FQIVSESPR, peptide start residue: 290)	-0.913
UniProt P32053 (peptide sequence: AFEKPQKK, peptide start residue: 202)	-0.721
UniProt P08394 (peptide sequence: HCYPLPR, peptide start residue: 171)	1.13
UniProt P0C0L2 (peptide sequence: GQAHWEGDIKR, peptide start residue: 7)	-0.717
UniProt P43329 (peptide sequence: IAEELKTEPGGCIGYK, peptide start residue: 142)	-2.41
UniProt P77399 (peptide sequence: TQGNYPATER, peptide start residue: 240)	-0.418
UniProt P32143 (peptide sequence: AGIPDCDQTR, peptide start residue: 282)	-2.48
UniProt P33919 (peptide sequence: LLGLTATPFR, peptide start residue: 146)	-1.8
UniProt P08390 (peptide sequence: AVDALAGQSAK, peptide start residue: 168)	0.237
UniProt P06720 (peptide sequence: CVEQLANWHKELEEYKK, peptide start residue: 299)	-1.1
UniProt P43340 (peptide sequence: KIQVTELDLYRR, peptide start residue: 34)	1.23
MurD (peptide sequence: YLNGDNVR, peptide start residue: 359) (UniProt P14900)	-1.33
UniProt P32173 (peptide sequence: DAPVVWVHDGERDHPTIALVNR, peptide start residue: 119)	-0.372
